Test results published in PubChem BioAssay (NCATS).
Inconclusive results are not listed. Active and inactive are the calls of the source. Calls follow the shape of the dose curve; as a rule, active = well fitted cell-killing curve with a large enough effect; inconclusive = small, poorly fitted or top-dose-only effect, or effect the other way; inactive = no such curve, though single readings can be large or run the other way.

Key:
[1] = Quantitative High-Throughput drug screen in 47 multiple myeloma cell lines against the NCATS MIPE library collection: MM1R_ATCC cell viability assay (AID 1918981); also: nearly all actives have a fitted effect of over 35% in size; also: potency is read from the fitted curve at half-maximal effect
In short: (§1)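 Myeloma cells (500/well) treated with MIPE 4.0 compounds for 48 h at 37 °C, 5% CO2. Viability read as ATP via CellTiter-Glo luminescence after 5 min at RT; DMSO-only wells = 100%, media-only = 0% viability.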

[2] = Quantitative High-Throughput drug screen in 47 multiple myeloma cell lines against the NCATS MIPE library collection: OCIMY7_PLB cell viability assay (AID 1918987); also: nearly all actives have a fitted effect of over 65% in size; also: potency is read from the fitted curve at half-maximal effect
In short: as §1

[3] = Quantitative High-Throughput drug screen in 47 multiple myeloma cell lines against the NCATS MIPE library collection: OPM1_PLB cell viability assay (AID 1918989); also: nearly all actives have a fitted effect of over 40% in size; also: potency is read from the fitted curve at half-maximal effect
In short: as §1

[4] = Quantitative High-Throughput drug screen in 47 multiple myeloma cell lines against the NCATS MIPE library collection: U266_ATCC cell viability assay (AID 1919864); also: nearly all actives have a fitted effect of over 35% in size; also: potency is read from the fitted curve at half-maximal effect
In short: as §1

[5] = Quantitative High-Throughput drug screen in 47 multiple myeloma cell lines against the NCATS MIPE library collection: VP6_DJ cell viability assay (AID 1919867); also: nearly all actives have a fitted effect of over 40% in size; also: potency is read from the fitted curve at half-maximal effect
In short: as §1

[6] = Quantitative High-Throughput drug screen in 47 multiple myeloma cell lines against the NCATS MIPE library collection: PE2_PLB cell viability assay (AID 1919869); also: nearly all actives have a fitted effect of over 35% in size; also: potency is read from the fitted curve at half-maximal effect
In short: as §1

[7] = Quantitative High-Throughput drug screen in 47 multiple myeloma cell lines against the NCATS MIPE library collection: RPMI8226_ATCC cell viability assay (AID 1919871); also: nearly all actives have a fitted effect of over 30% in size; also: potency is read from the fitted curve at half-maximal effect
In short: as §1

[8] = Quantitative High-Throughput drug screen in 47 multiple myeloma cell lines against the NCATS MIPE library collection: KMS11_JCRBsus cell viability assay (AID 1919873); also: nearly all actives have a fitted effect of over 50% in size; also: potency is read from the fitted curve at half-maximal effect
In short: as §1

[9] = Quantitative High-Throughput drug screen in 47 multiple myeloma cell lines against the NCATS MIPE library collection: KMS28BM_JCRB cell viability assay (AID 1919874); also: nearly all actives have a fitted effect of over 35% in size; also: potency is read from the fitted curve at half-maximal effect
In short: as §1

[10] = Quantitative High-Throughput drug screen in 47 multiple myeloma cell lines against the NCATS MIPE library collection: KMS28PE_JCRB cell viability assay (AID 1918983); also: nearly all actives have a fitted effect of over 35% in size; also: potency is read from the fitted curve at half-maximal effect
In short: as §1

[11] = Quantitative High-Throughput drug screen in 47 multiple myeloma cell lines against the NCATS MIPE library collection: L363_DSMZ cell viability assay (AID 1918984); also: nearly all actives have a fitted effect of over 40% in size; also: potency is read from the fitted curve at half-maximal effect
In short: as §1

[12] = Quantitative High-Throughput drug screen in 47 multiple myeloma cell lines against the NCATS MIPE library collection: KMS34_JCRB cell viability assay (AID 1918985); also: nearly all actives have a fitted effect of over 40% in size; also: potency is read from the fitted curve at half-maximal effect
In short: as §1

[13] = Quantitative High-Throughput drug screen in 47 multiple myeloma cell lines against the NCATS MIPE library collection: OCIMY5_PLB cell viability assay (AID 1918988); also: nearly all actives have a fitted effect of over 65% in size; also: potency is read from the fitted curve at half-maximal effect
In short: as §1

[14] = Quantitative High-Throughput drug screen in 47 multiple myeloma cell lines against the NCATS MIPE library collection: SKMM1_PLB cell viability assay (AID 1919863); settings: SKMM1 myeloma viability, CellTiter-Glo ATP, 48 h; viability: hits give low values; also: nearly all actives have a fitted effect of over 35% in size; also: potency is read from the fitted curve at half-maximal effect; as to viability: series mostly up to about 46 µM
In short: as §1

[15] = Quantitative High-Throughput drug screen in 47 multiple myeloma cell lines against the NCATS MIPE library collection: XG1_PLB cell viability assay (AID 1919866); also: nearly all actives have a fitted effect of over 35% in size; also: potency is read from the fitted curve at half-maximal effect
In short: as §1

[16] = Quantitative High-Throughput drug screen in 47 multiple myeloma cell lines against the NCATS MIPE library collection: UTMC2_PLB cell viability assay (AID 1919868); also: nearly all actives have a fitted effect of over 55% in size; also: potency is read from the fitted curve at half-maximal effect
In short: as §1

[17] = Quantitative High-Throughput drug screen in 47 multiple myeloma cell lines against the NCATS MIPE library collection: PCM6_Riken cell viability assay (AID 1919870); also: nearly all actives have a fitted effect of over 30% in size; also: potency is read from the fitted curve at half-maximal effect
In short: as §1

[18] = Quantitative High-Throughput drug screen in 47 multiple myeloma cell lines against the NCATS MIPE library collection: XG6_PLB cell viability assay (AID 1919865); also: nearly all actives have a fitted effect of over 40% in size
In short: as §1

[19] = Quantitative High-Throughput drug screen in 47 multiple myeloma cell lines against the NCATS MIPE library collection: OPM2_DSMZ cell viability assay (AID 1919872); also: nearly all actives have a fitted effect of over 30% in size
In short: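 Luminescent ATP measurement with CellTiter-Glo gives viability, scaled between DMSO-only wells (100%) and media-only wells (0%). Cells, 500 per well, faced library compounds for 48 hours at 37C.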

[20] = Quantitative High-Throughput drug screen in 47 multiple myeloma cell lines against the NCATS MIPE library collection: LP1_DSMZ cell viability assay (AID 1918982); also: nearly all actives have a fitted effect of over 35% in size; also: potency is read from the fitted curve at half-maximal effect
In short: as §1

Cc1oc(=O)oc1CN1CCN(c2cc3c(cc2F)c(=O)c(C(=O)O)c2n3C(C)S2)CC1 (stereo not drawn)
active: Potency [6] 13.2 µM
inactive: Potency [1] | Potency [2] | Potency [3] | Potency [4] | Potency [5] | Potency [7] | Potency [8] | Potency [9]

CCOC(=O)[C@H](CCc1ccccc1)N[C@H]1CS[C@H](c2cccs2)CN(CC(=O)O)C1=O
active: Potency [1] 18.7 µM | Potency [10] 18.7 µM | Potency [11] 0.662 µM | Potency [12] 10.5 µM | Potency [13] 16.6 µM | Potency [3] 5.9 µM | Potency [14] 14.8 µM | Potency [4] 5.9 µM | Potency [15] 0.935 µM | Potency [5] 0.296 µM | Potency [16] 11.8 µM | Potency [7] 16.6 µM | Potency [9] 0.59 µM

CCCCOc1ccc(CC(=O)NO)cc1
inactive: Potency [15] | Potency [17] | Potency [9]
active: Potency [1] 8.33 µM | Potency [10] 20.9 µM | Potency [11] 18.7 µM | Potency [2] 16.6 µM | Potency [13] 9.35 µM | Potency [3] 14.8 µM | Potency [4] 8.33 µM

O=C(O)C1CCCN(CCC=C(c2ccccc2)c2ccccc2)C1 (stereo not drawn)
inactive: Potency [1] | Potency [10] | Potency [2] | Potency [13] | Potency [3] | viability [14] 122% | Potency [18] | Potency [15] | Potency [6] | Potency [17] | Potency [7] | Potency [19] | Potency [9]

N=C(N)c1ccc(OCCCCCOc2ccc(C(=N)N)cc2)cc1
inactive: Potency [11]
active: Potency [1] 18.7 µM | Potency [10] 14.8 µM | Potency [2] 2.35 µM | Potency [13] 14.8 µM | Potency [3] 11.8 µM | Potency [14] 20.9 µM | Potency [4] 23.5 µM | Potency [15] 4.69 µM | Potency [5] 2.09 µM | Potency [6] 5.9 µM | Potency [17] 5.9 µM | Potency [7] 5.9 µM | Potency [9] 5.9 µM

Cc1cc(NS(=O)(=O)c2ccc(N)cc2)no1
active: Potency [2] 16.6 µM | Potency [4] 10.5 µM
inactive: Potency [1] | Potency [10] | Potency [11] | Potency [12] | Potency [3] | viability [14] 140% | Potency [5] | Potency [6] | Potency [7] | Potency [19] | Potency [8] | Potency [9]

CC1(C)[C@H](C(=O)O)N2C(=O)C[C@H]2S1(=O)=O
inactive: Potency [1] | Potency [11] | Potency [3] | viability [14] 120% | Potency [18] | Potency [5] | Potency [6] | Potency [7] | Potency [19] | Potency [9]
active: Potency [20] 0.0012 µM

CNS(=O)(=O)Cc1ccc2[nH]cc(CCN(C)C)c2c1
active: Potency [6] 14.8 µM
inactive: Potency [1] | Potency [20] | Potency [12] | Potency [2] | Potency [13] | Potency [3] | viability [14] 112% | Potency [15] | Potency [17] | Potency [7] | Potency [19] | Potency [9]

Clc1ccccc1CN1CCc2sccc2C1
inactive: Potency [7]

CCN(C)C(=O)Oc1cccc([C@H](C)N(C)C)c1
inactive: Potency [10] | Potency [13] | Potency [3] | Potency [15] | Potency [6] | Potency [19] | Potency [9]

Nc1nc(N)c2nc(CNc3ccc(C(=O)NC(CCC(=O)O)C(=O)O)cc3)cnc2n1 (stereo not drawn)
inactive: Potency [10]
active: Potency [20] 0.0296 µM | Potency [4] 0.148 µM | Potency [15] 0.0332 µM | Potency [8] 0.0526 µM | Potency [9] 0.0296 µM

Cc1noc(NS(=O)(=O)c2ccc(N)cc2)c1C
inactive: Potency [20] | Potency [10] | Potency [13] | Potency [3] | Potency [18] | Potency [15] | Potency [6] | Potency [17] | Potency [7] | Potency [19] | Potency [9]

C[C@@H](CN1CC(=O)NC(=O)C1)N1CC(=O)NC(=O)C1
active: Potency [11] 2.96 µM | Potency [2] 2.35 µM | Potency [15] 14.8 µM | Potency [16] 2.96 µM
inactive: Potency [20] | Potency [12] | Potency [13] | viability [14] 130% | Potency [4] | Potency [7] | Potency [19] | Potency [8]

CS(=O)(=O)c1ccc([C@@H](O)[C@@H](CO)NC(=O)C(Cl)Cl)cc1
active: Potency [15] 18.7 µM | Potency [5] 16.6 µM | Potency [16] 13.2 µM | Potency [7] 2.35 µM
inactive: Potency [10] | Potency [4] | Potency [19]

CCOC(=O)c1ccc(C#Cc2ccc3c(c2)C(C)(C)CCS3)nc1
inactive: Potency [11] | viability [14] 115% | Potency [6] | Potency [7] | Potency [19] | Potency [9]

CC(=O)[C@H]1CC[C@H]2[C@@H]3CCC4=CC(=O)CC[C@]4(C)[C@H]3CC[C@]12C
active: Potency [3] 8.33 µM | Potency [5] 7.43 µM | Potency [9] 16.6 µM
inactive: Potency [10]

Cc1cccc(Nc2ccncc2S(=O)(=O)NC(=O)NC(C)C)c1
active: Potency [13] 0.0013 µM | Potency [5] 7.43 µM
inactive: Potency [20] | Potency [10] | Potency [12] | Potency [3] | Potency [4] | Potency [18] | Potency [16] | Potency [6] | Potency [19]

CCc1cc(C(N)=S)ccn1
inactive: Potency [20] | Potency [10] | Potency [11] | Potency [12] | Potency [3] | Potency [18] | Potency [15] | Potency [17] | Potency [7] | Potency [19] | Potency [9]

COC(=O)Nc1nc2ccc(S(=O)c3ccccc3)cc2[nH]1 (stereo not drawn)
active: Potency [12] 23.5 µM | Potency [2] 7.43 µM | Potency [13] 16.6 µM | Potency [15] 8.33 µM | Potency [5] 13.2 µM
